TDP1 cell CPT – DT40-hTDP1 cell growth loss with CPT; chicken DT40 Tdp1-/-;hTDP1 cells + 20 nM CPT, ATP luminescence, 48 h; Potency, µM (highest dose often 46.2 µM), hits mostly inhibitors; AID 686979; 12% of 420,000 active; note: nearly all actives have a fitted effect of over 55% in size
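Chicken DT40 Tdp1-/- cells stably complemented with human TDP1 were seeded at 400 cells/well in medium containing 20 nM camptothecin, exposed to pin-transferred compounds, and grown at 37 °C for at least 48 hr. Viability was read as ATP luminescence.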
TDP1 block – blocks human tyrosyl-DNA phosphodiesterase 1 | 0.28% of 350,000 active | recombinant TDP1, AlphaScreen DNA substrate cleavage | Potency, µM (top dose mostly 130 µM), actives largely listed as inhibitors | Q9NUW8 | AID 485290; note: nearly all actives have a fitted effect of over 40% in size
Target sequence (Q9NUW8 whole entry, looked up): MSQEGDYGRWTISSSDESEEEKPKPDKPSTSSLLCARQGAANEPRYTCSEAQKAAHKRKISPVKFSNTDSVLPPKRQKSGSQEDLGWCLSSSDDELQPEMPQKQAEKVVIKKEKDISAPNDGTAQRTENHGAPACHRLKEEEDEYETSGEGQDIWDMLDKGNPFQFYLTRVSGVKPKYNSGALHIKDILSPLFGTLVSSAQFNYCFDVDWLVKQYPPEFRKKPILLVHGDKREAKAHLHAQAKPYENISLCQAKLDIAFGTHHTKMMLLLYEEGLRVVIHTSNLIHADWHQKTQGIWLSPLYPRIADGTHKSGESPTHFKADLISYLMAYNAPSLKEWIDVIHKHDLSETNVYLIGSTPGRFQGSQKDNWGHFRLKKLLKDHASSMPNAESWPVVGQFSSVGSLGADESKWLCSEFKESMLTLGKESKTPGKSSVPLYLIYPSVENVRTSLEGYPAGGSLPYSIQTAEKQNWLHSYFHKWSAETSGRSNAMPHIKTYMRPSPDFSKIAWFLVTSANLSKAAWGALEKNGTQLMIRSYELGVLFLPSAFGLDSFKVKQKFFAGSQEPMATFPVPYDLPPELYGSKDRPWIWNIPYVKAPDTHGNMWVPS
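Signal: AlphaScreen proximity between streptavidin donor and anti-FITC acceptor beads on intact substrate. Reaction: Tdp1 1 nM, substrate 15 nM final, 5 min RT after 15 min compound preincubation.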
RORgamma inh – inhibitors of mouse ROR gamma transcriptional activity; P51450; Drosophila S2 Gal4-RORgamma UAS-luciferase reporter, 20 h; Potency, µM (series often up to 53.6 µM), hits mostly inhibitors; 5.4% of 310,000 active; AID 2551; note: nearly all actives have a fitted effect of over 60% in size
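Stable Schneider cell line, Gal4 DNA-binding domain fused to ROR gamma, UAS-luciferase. Cmpd 1 hr RT → CuSO4 700 uM final → 20 hr RT → luciferase reagent 10 min → luminescence.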
DT40 TDP1 no CPT – qHTS for Inhibitors of human tyrosyl-DNA phosphodiesterase 1 (TDP1): qHTS in cells in absence of CPT | DT40 Tdp1-/- hTDP1 cells, no CPT, ATP luminescence, 48 h | Potency, µM (series often up to 46.2 µM), actives largely listed as inhibitors | 15% of 420,000 active; note: nearly all actives have a fitted effect of over 55% in size
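Compound effects on proliferation are scored in DT40 Tdp1-/-;hTDP1 cells in the absence of CPT. ATP levels (CellTiter-Glo luminescence) are recorded after a ≥48 hr, 37 °C incubation.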
Gal4-VP16 FLuc – counter-screen for ROR gamma inhibitors: Gal4-VP16 reporter; Potency, µM (highest dose often 53.6 µM), hits mostly inhibitors; 3.5% of 310,000 active; Drosophila S2 Gal4-VP16 UAS-luciferase, luminescence, 20 h;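 note: Gal4-VP16 expression switched on by copper sulfate through the metallothionein promoter; nearly all actives have a fitted effect of over 50% in size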
A number is an active result; [ ] = another dose, or the depositor's remark. Shown are actives, neighbours in structure and some others; about 19% of the full set was active somewhere. Calls come from the whole dose curve; as a rule, active = well fitted curve in the direction sought with a large enough effect; inconclusive = small, poorly fitted or top-dose-only effect, or another doubt; inactive = no such curve, though single readings can be large; an effect the other way counts as inactive or inconclusive.

Screening O=C(Cn1c(SCC(=O)Nc2ccc(F)cc2)nc2ccccc21)NCc1ccc(Cl)cc1 returned TDP1 cell CPT inconclusive, TDP1 block inactive and DT40 TDP1 no CPT 13µM.
`CCOc1ccc(S(=O)(=O)NCCC(=O)NCC(c2cccs2)N2CCOCC2)cc1` (configuration not stated) gave TDP1 cell CPT inactive, TDP1 block inactive, RORgamma inh inactive, DT40 TDP1 no CPT inactive and Gal4-VP16 FLuc inactive.
For COc1ccc(N2CCN(C(=O)CNC(=O)Cc3ccccc3)CC2)cc1 the results were TDP1 cell CPT inactive, TDP1 block inactive and DT40 TDP1 no CPT inactive.
`COc1cccc(CN(C(=O)c2oc3ccc(Br)cc3c2C)C2CCS(=O)(=O)C2)c1` (configuration not stated) gave TDP1 cell CPT 14.6µM, TDP1 block inactive and DT40 TDP1 no CPT 16.4µM.
`O=[N+]([O-])c1c(Nc2ccccn2)cc(Cl)c2nonc12` gave TDP1 cell CPT 1.8µM, TDP1 block inactive, RORgamma inh 13µM, DT40 TDP1 no CPT 5.2µM and Gal4-VP16 FLuc 8.9µM.
For CCOc1ccc(NC(=O)C2CCN(c3nc4ccccc4[nH]3)CC2)cc1 the results were TDP1 cell CPT inconclusive, TDP1 block inactive and DT40 TDP1 no CPT 23µM.
Cc1cn(C2CCC(CO)O2)c(=O)[nH]c1=O (configuration not stated) was read as TDP1 cell CPT inactive, TDP1 block inactive, RORgamma inh inactive, DT40 TDP1 no CPT inactive and Gal4-VP16 FLuc inactive.
S=C(NCCSCc1ccc(Cl)cc1)Nc1ccccc1 was read as TDP1 cell CPT inconclusive, TDP1 block inactive, RORgamma inh 2.5µM, DT40 TDP1 no CPT inconclusive and Gal4-VP16 FLuc 11µM.
Cc1cc2cc(CNC(=O)c3ccc(Br)o3)ccc2[nH]1 was read as TDP1 cell CPT inconclusive, RORgamma inh inactive, DT40 TDP1 no CPT inconclusive and Gal4-VP16 FLuc inactive.
Screening CC(C)c1ccc(NS(=O)(=O)c2ccc3c(c2)oc(=O)n3C)cc1 returned TDP1 cell CPT 18.4µM, RORgamma inh inactive, DT40 TDP1 no CPT inconclusive and Gal4-VP16 FLuc inactive.
CN(C)CCCNC(=O)C[C@H]1C[C@H](C(=O)N2CCCCC2)[C@@]2(CCc3ccccc3)c3[nH]c4cc(CCC(=O)N(C)C)ccc4c3CCN2C1=O was read as TDP1 cell CPT inactive, TDP1 block inactive and DT40 TDP1 no CPT inactive.
For Cn1c(-c2cnn(-c3ccccc3)c2N)n[nH]c1=S the results were TDP1 cell CPT inactive, TDP1 block inactive, RORgamma inh inactive, DT40 TDP1 no CPT inactive and Gal4-VP16 FLuc inactive.
`Cc1ccc(S(=O)(=O)CC(=O)Nc2sc3c(c2C(N)=O)CCCC3)cc1` gave TDP1 cell CPT 15µM, TDP1 block inactive and DT40 TDP1 no CPT 21µM.
O=C1C2C(C(=O)N1/N=C/c1cc(Br)cc([N+](=O)[O-])c1O)C1C=CC2C12CC2 (configuration not stated) was read as TDP1 cell CPT inconclusive, TDP1 block inactive, RORgamma inh inactive, DT40 TDP1 no CPT 16µM and Gal4-VP16 FLuc inactive.
For Fc1ccccc1-c1ccc(-c2nc3ccc(Cl)cn3c2Nc2ccc(Cl)cc2)o1 the results were TDP1 cell CPT 4.47µM, TDP1 block inactive and DT40 TDP1 no CPT 3.55µM.
COc1ccc(-c2csc3ncn(-c4cccc(C)c4)c(=O)c23)cc1OC was read as TDP1 cell CPT inconclusive, TDP1 block inactive, RORgamma inh inactive, DT40 TDP1 no CPT inconclusive and Gal4-VP16 FLuc inactive.
For C[C@@H]1[C@@H](Sc2ccccc2)CC(=O)O[C@@H]1c1ccc(-c2ccccc2)cc1 the results were TDP1 cell CPT 8.2µM, TDP1 block inactive, RORgamma inh inactive, DT40 TDP1 no CPT 7.3µM and Gal4-VP16 FLuc inactive.
Screening CCC(CC)C(=O)Nc1ccc(C)c(O)c1 returned TDP1 cell CPT inactive, TDP1 block inactive, RORgamma inh inactive, DT40 TDP1 no CPT inactive and Gal4-VP16 FLuc inactive.
For COc1ccc(-c2csc3nc(C)n(-n4cccc4)c(=O)c23)cc1OC the results were TDP1 cell CPT 16µM, TDP1 block inactive, RORgamma inh inactive, DT40 TDP1 no CPT 23µM and Gal4-VP16 FLuc inactive.
S=C(NCC1CCCO1)Nc1ccc(Cl)c(Cl)c1 (configuration not stated) was read as TDP1 cell CPT inconclusive, TDP1 block inactive, RORgamma inh 3.5µM, DT40 TDP1 no CPT 23µM and Gal4-VP16 FLuc inconclusive.
O=C1N/C(=N/N=C/c2ccccc2O)SC1Cc1ccc(F)cc1 (configuration not stated) was read as TDP1 cell CPT 0.184µM, TDP1 block inconclusive, RORgamma inh 2.82µM, DT40 TDP1 no CPT 0.0291µM and Gal4-VP16 FLuc 8.91µM.
`Cc1cccc(-c2noc(-c3ccccc3OCC(=O)Nc3ccc([N+](=O)[O-])cc3)n2)c1` gave TDP1 cell CPT inactive, TDP1 block inactive and DT40 TDP1 no CPT inactive.
`O=C(N/N=C/c1cccnc1)C1CCCCC1` gave TDP1 cell CPT inactive, TDP1 block inactive, RORgamma inh inactive, DT40 TDP1 no CPT inactive and Gal4-VP16 FLuc inactive.
For CC1CCCN(C(=O)c2cc(-c3cccs3)nc3ccccc23)C1 (configuration not stated) the results were TDP1 cell CPT inconclusive, TDP1 block inactive and DT40 TDP1 no CPT 23µM.
For CN(CCC#N)c1ccc(C=C(C#N)c2cccc(C(F)(F)F)c2)cc1 the results were TDP1 cell CPT 16.4µM and DT40 TDP1 no CPT 23.1µM.
O=C(O)CCCCCNCc1ccncc1 was read as TDP1 cell CPT inactive, TDP1 block inactive, RORgamma inh inactive, DT40 TDP1 no CPT inconclusive and Gal4-VP16 FLuc inactive.
For Clc1ccc(-c2nnc(C34CC5CC(CC(C5)C3)C4)o2)cn1 the results were TDP1 cell CPT inconclusive, TDP1 block inactive, RORgamma inh inactive, DT40 TDP1 no CPT 29µM and Gal4-VP16 FLuc inactive.
CCOC(=O)c1c(C)nn(-c2ccc(NC(=O)c3c(C)noc3C)cc2)c1C was read as TDP1 cell CPT inconclusive, RORgamma inh inconclusive, DT40 TDP1 no CPT inconclusive and Gal4-VP16 FLuc inactive.
`CC1=CC(C)(C)NC(=S)N1c1cccc2ccccc12` gave TDP1 cell CPT inconclusive, TDP1 block inactive, RORgamma inh inconclusive, DT40 TDP1 no CPT 26µM and Gal4-VP16 FLuc 5µM.
Screening Cc1onc(-c2ccccc2)c1C(=O)NNC(=O)c1ccccc1Br returned TDP1 cell CPT inactive, TDP1 block inactive and DT40 TDP1 no CPT inactive.
`Cc1ccc(NS(=O)(=O)c2c(C)nc3sc(C)c(C)n3c2=O)cc1F` gave TDP1 cell CPT 11.6µM, TDP1 block inconclusive and DT40 TDP1 no CPT 14.6µM.
Cc1noc(C)c1COc1ccc(C(=O)Nc2ccccn2)cc1 was read as TDP1 cell CPT inconclusive, TDP1 block inactive, RORgamma inh inconclusive, DT40 TDP1 no CPT inactive and Gal4-VP16 FLuc inconclusive.

Assay outcomes (PubChem BioAssay)
